# Reference: ChEMBL document CHEMBL3988442, “University of Dundee, Small-Polar-MMV Screening Library” (2021)
# The campaign covered roughly 38,000 compounds. About 1,200 (3.2%) showed an effect of 50% or more. The median lay at about -58%. For the sample, strong results were picked, then their nearest neighbours and some compounds at random.
# System: Plasmodium falciparum
# Assay: Calibr Malaria Delayed Death Assay SOP
# Type: functional, organism-based
# Design: scale not given: in the data most compounds retested in dose-response had high values
# Details: concentration 4.99e-06 (unit not given; other assays of the set use mol/L)
row,Structure (SMILES),Percent Effect
1,Cc1ccc(CNC(=O)c2cc(C)n(C)n2)o1,-43.25%
2,CC(C)C(NC(=O)N1CCS(=O)(=O)CC1)c1ccccc1Cl (centres undefined),-66.72%
3,CN(C)CCN1CCOCC12CCN(C(=O)C1CC1)CC2.O=C(O)C(F)(F)F.O=C(O)C(F)(F)F,-16.92%
4,Cc1ccc(CN2CCc3onc(COc4cccnc4)c3C2)s1.O=C(O)C(F)(F)F.O=C(O)C(F)(F)F,3.567%
5,CCCn1ncc(CN(Cc2cccnc2)Cc2ccsc2)c1C,-140.4%
6,O=C(CCO)N1CCC2(CCc3ccc(-c4ccoc4)cc32)CC1,-85.78%
7,CCSc1cc(C(=O)NC2CCN(C(=O)c3ccncc3)CC2)ccn1,-119%
8,Cc1cc(C2CCCN2C(=O)NCc2c(C)cc(C)[nH]c2=O)on1 (centres undefined),-57.59%
9,CCn1cnnc1CNC(=O)N1CCN(c2cccc(C)c2)CC1,-132.8%
10,Fc1cccc(C2(CNC3CCSC3)CCOCC2)c1 (centres undefined),-47.45%
11,OC1CCN(c2ccnc(NCCc3ccccc3Cl)n2)CC1,-52.91%
12,COCCN1CCCC2(CCN(Cc3nnc(C4CC4)o3)C2)C1=O (centres undefined),-62.36%
13,CNC(C)Cc1ccccc1Sc1ccc(O)cc1.Cl (centres undefined),87.88%
14,O=C(c1cccc2cn[nH]c12)N1CCCC1c1noc(C2CC2)n1 (centres undefined),-53.04%
15,CCCn1ncc(CN(CCN(C)C)Cc2ccsc2)c1C,54.25%
16,Cc1cc(C(=O)N2CCN(c3nc4c(C)cccc4s3)CC2)no1,-18.05%
17,Cc1cnn(CC2CN(Cc3nc(C4CC4)no3)CCO2)c1 (centres undefined),-0.1422%
18,N[C@H]1CN(S(=O)(=O)c2ccccc2)C[C@@H]1C1CC1,-1.115%
19,Cc1ccccc1C(C(=O)NCCN1CCC(CO)CC1)N(C)C (centres undefined),-106.7%
20,CN1CCCN(S(=O)(=O)c2cnn(C)c2)c2cc(Cl)ccc21,-19.46%
21,Cc1nn(C)cc1CN1CCCCCC1c1ccccc1Cl (centres undefined),-108.4%
22,O=C(C1CNCCO1)N1CCCC(c2ccccc2)(c2ccccc2)C1 (centres undefined),79.21%
23,CCC(CNC(=O)c1cc(OC)ccc1Br)N1CCc2ccccc2C1 (centres undefined),0.2059%
24,NCC1Cc2cc(-c3nccc(N4CCC(O)CC4)n3)cc(Cl)c2O1 (centres undefined),79.64%

row,Structure (SMILES),Percent Effect
1,CN(Cc1cc2n(n1)CCCNC2)Cc1n[nH]c2c1CCC2,-43.74%
2,CC(C)N1CCC(CNC(=O)COc2ccc(F)cc2F)C1 (centres undefined),52.83%
3,CS(=O)(=O)N1CCC2(CC1)CN(CC1CCOC1)c1ccccc12.O=C(O)C(F)(F)F (centres undefined),-57.4%
4,Cc1noc(C(C)C)c1C(=O)N1CCOCC1CC(=O)c1ccco1 (centres undefined),-42.91%
5,CCOc1ccc(-c2cc(CCN)ccc2OC)cc1,-62.01%
6,CCC(CNC(=O)c1ccccc1Br)N1CCc2ccccc2C1 (centres undefined),39.24%
7,CN(C)c1cc(C(=O)NCCc2n[nH]c(=O)[nH]2)ccn1,-61.85%
8,COCCN(Cc1ccccc1)C(=O)c1cnn(C)c1C,-75.6%
9,O=C(CN1CCOCC1)Nc1ncc(Br)cc1Br,-123.1%
10,Cc1ccc(N2CC[C@H]3C[C@H](C(=O)NCc4ccco4)O[C@H]3C2)nn1.O=C(O)C(F)(F)F,-18.7%
11,COCCN(Cc1ccccc1)C(=O)c1csc(-c2nnc[nH]2)n1,-56.87%
12,O=C(O)C(F)(F)F.O=C(O)C(F)(F)F.O=C(O)C(F)(F)F.c1ccc(CN2C[C@@H]3COC[C@]3(COCc3ccncc3)C2)nc1,-55.25%
13,Cc1ccc(C(C(=O)NCCN2CCC(CO)CC2)N(C)C)cc1 (centres undefined),-10.34%
14,O=C(O)C(F)(F)F.c1cnc(N2CCC3(CC2)CN(CC2CC2)c2ccccc23)nc1,85.9%
15,Cc1cc(CNC(=O)N2CCN(c3ccc(Cl)cn3)CC2)c(C)o1,-63.56%
16,Cn1cccc1C(=O)N1CCN(Cc2cccnc2)c2ncccc2C1.O=C(O)C(F)(F)F.O=C(O)C(F)(F)F,-59.69%
17,Cc1noc(C)c1CSCc1csc(CS(C)(=O)=O)n1,-34.91%
18,Cc1cc2n(n1)CC(CNC1CCN(C(=O)c3ccco3)CC1)CN2 (centres undefined),-80.47%
19,COc1c(CNCc2cccc(Cn3cccn3)c2)c(C)nn1C,6.408%
20,Cc1nc2ccnn2c(C)c1CCC(=O)N1CCSCC1,-118.8%
21,COc1cccc(-c2cc(C(=O)NCCCn3cnnc3)[nH]n2)c1,-185.9%
22,COc1cc(CCC(=O)NC(C)C)ccc1OCC(F)(F)F,-88.73%
23,COc1ncccc1CN1C[C@@H]2COC[C@]2(COc2cccnc2)C1.O=C(O)C(F)(F)F.O=C(O)C(F)(F)F.O=C(O)C(F)(F)F,-33.52%
24,Cc1cc(F)ccc1N1CCCC(NC(=O)CCCn2ccnc2)C1 (centres undefined),-46.83%

row,Structure (SMILES),Percent Effect
1,O=C(NC1CC1)[C@H]1C[C@@H]2CCN(Cc3ccc4c(c3)OCO4)C[C@@H]2O1.O=C(O)C(F)(F)F,-22.11%
2,COc1ccccc1CNC(=O)COc1ccc2c(c1)OCC2O (centres undefined),-166.7%
3,Cc1ccc(CNc2cc3c(cc2Cl)NC(=O)CO3)cc1C,-53.48%
4,CN(Cc1ccco1)C[C@H]1OC[C@@H]2CCN(Cc3nccs3)C[C@@H]21,9.527%
5,Cc1ccccc1C(C(=O)NCCn1cccc1)N(C)C (centres undefined),36.37%
6,Cn1cc(CN2C[C@H]3CCN(C(=O)c4cscn4)C[C@H]3C2)cn1.O=C(O)C(F)(F)F,-59.18%
7,CCCN1CCCn2nc(CNS(=O)(=O)c3ccc(F)cc3)cc2C1,-65.3%
8,CC1(C(=O)NCCN2CCCCC2)CCCN1C(=O)c1ccccc1 (centres undefined),-16.7%
9,CC(=O)N1CCCC2(C1)CN(C(=O)Cc1ccccc1)CCO2 (centres undefined),-122.2%
10,Cc1ccc(C(C(=O)NCCN2CCCCCC2)N(C)C)cc1 (centres undefined),58.29%
11,CC(=O)c1ccc(NC(=O)N[C@H](C(=O)O)C(C)C)cc1,-95.29%
12,CN(Cc1nccs1)C1CCN(c2ncccn2)CC1,-79.31%
13,CN1CCCC2(CCN(C(=O)c3ccncc3)C2)C1 (centres undefined),-70.03%
14,COc1cccc(CNC(=O)c2cc(C)nc(N3CCCC3)n2)c1,-64.99%
15,CN1CCCC2(CCN(S(=O)(=O)c3ccc(-c4cnco4)s3)C2)C1=O (centres undefined),-20.09%
16,OC1CCN(c2ccnc3c(F)cc(Br)cc23)CC1,-18.79%
17,Cc1cc2n(n1)CC(CNC1CCN(C(=O)C3CC3)CC1)CN2 (centres undefined),-153%
18,Cc1ccc(S(=O)(=O)N2CCN(C)c3ccncc32)cc1F,60.6%
19,CN(Cc1ccco1)C[C@H]1OC[C@@H]2CCN(Cc3ccncc3)C[C@@H]21.O=C(O)C(F)(F)F.O=C(O)C(F)(F)F.O=C(O)C(F)(F)F,-2.031%
20,O=C(NCCNc1cccnc1)C(c1cccnc1)N1CCCC1 (centres undefined),-14.56%
21,CCOCc1nc2c(c(N(C)Cc3ccsc3)n1)CCNCC2,63.06%
22,c1ccc2c(c1)cnn2CCCNC1CCOC2(CCOCC2)C1 (centres undefined),68.4%
23,Cc1c(C(=O)N(C)C)cccc1N(C)S(C)(=O)=O,-103.2%
24,Cc1nn(C)c(C)c1S(=O)(=O)NCC1(C(N)=O)CCOCC1,-35.42%

row,Structure (SMILES),Percent Effect
1,O=C(c1cccnc1-c1ccoc1)N1C[C@H]2CC[C@@H]1C2,6.669%
2,CCOC[C@]12COC[C@H]1CN(Cc1cccc(OC)c1)C2.O=C(O)C(F)(F)F,-1.674%
3,Cc1cc(NCCNc2cccnc2)nc(-c2ccccc2O)n1,-179.2%
4,COc1ccc(CN)c(OC(F)F)c1.Cl,-30.28%
5,COc1cccc(CN(C)C(=O)c2csc(-c3nnc[nH]3)n2)c1,-25.24%
6,CC/N=c1\nc(NCC)nc2n1C(O)(Nc1cc(Cl)ccc1Cl)CS2 (centres undefined),-3.589%
7,CN1CCN(S(=O)(=O)c2ccc(Cl)c(Cl)c2)c2cnccc21,89.32%
8,CC(N)Cc1ccccc1Sc1ccc(O)cc1.CC(N)Cc1ccccc1Sc1ccc(O)cc1.O=C(O)C(=O)O (centres undefined),71.69%
9,CCn1cc(CN2CCCN(C(=O)CCN3CCCC3=O)CC2)cn1,-110.7%
10,Cc1cc2n(n1)CC(CNC1CCN(c3ccccn3)CC1)CN2 (centres undefined),-51.76%
11,O=C(O)C(F)(F)F.O=C1N(CC2CC2)CCC12CCN(c1ncccn1)CC2,4.695%
12,CCn1ncc2c1C(COC)CN(Cc1ccc(C)o1)C2 (centres undefined),-90.58%
13,COc1ccccc1CC(C)CC(=O)O (centres undefined),-155.2%
14,Cc1cc(NC(=O)NCCOc2ccc(Cl)cn2)no1,-49.88%
15,O=C(C1CCC1)N1C(CN2CCOCC2)[C@]2(O)CC[C@H]1CC2 (some centres undefined),-122.6%
16,CN(CCCOc1ccccc1)C(=O)c1csc(-c2nnc[nH]2)n1,76.91%
17,O=C(NCCN1CCCC1)c1cc2c(s1)CCN2C(=O)c1ccccc1,-40.79%
18,CCn1nc(C)c2ccn(CC(=O)NCCN3CCCCC3)c(=O)c21,-46.75%
19,O=C(Cn1c(=O)oc2ccccc21)NCC1(O)CCc2ccccc21 (centres undefined),-139.2%
20,c1ccc2sc(N3CCCN(c4ncnc5c4CCNC5)CC3)nc2c1,85.14%
21,CCC1CN(CC(=O)NCCN2CCCCC2)c2ccccc2S1 (centres undefined),71.16%
22,Fc1cc(Cl)cnc1N1CCCC(c2nccn2CC2CC2)C1 (centres undefined),3.7%
